The record followed here is PubChem BioAssay (Tox21).

Values without a mark were called inactive. Records with an inconclusive call do not appear. The source made the active and inactive calls. Unless noted, the call rests on the fitted dose curve; in most records, active means well fitted curve in the direction sought with a large enough effect in the repeat runs; inconclusive means weak or mixed curves; inactive means no such curve, though single readings can be large; an effect the other way counts as inactive or inconclusive.

Test [1] can be described thus: A CellTox Green Cytotoxicity Assay to monitor cytotoxicity in HEK293 cells - 32 hour (AID 1224881). Further: nearly all actives have a fitted effect of over 40% in size. Further: potency means the concentration at half of the fitted maximal effect. A digest of the protocol: (§1)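 Seeding of HEK293 cells together with cytotoxicity dye preceded a 5 h incubation at 37 C/5% CO2. Test compounds in DMSO were then added and fluorescence monitored across 40 h.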
The nature of test [2]: A CellTox Green Cytotoxicity Assay to monitor cytotoxicity in HepG2 cells - 0 hour (AID 1224882). Further: nearly all actives have a fitted effect of over 35% in size. Further: potency means the concentration at half of the fitted maximal effect. A digest of the protocol: (§2)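 Nonlytic assay: viable cells exclude the dye, so fluorescence scales with cell death. HepG2 at 600 cells/well, compounds added after 5 h, signal read across 40 h.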
Test [3] can be described thus: A CellTox Green Cytotoxicity Assay to monitor cytotoxicity in HEK293 cells - 8 hour (AID 1224884). Further: nearly all actives have a fitted effect of over 35% in size. Further: potency means the concentration at half of the fitted maximal effect. The gist of the method: as §1
The nature of test [4]: qHTS RealTime-Glo MT Cell Viability Assay in HepG2 cells - 16 hour (AID 1224885). Further: nearly all actives have a fitted effect of over 50% in size. A digest of the protocol:
(§3)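 Cell number in HepG2 cultures estimated from NanoLuc luminescence generated by metabolic reduction of a prosubstrate by living cells. The homogeneous, nonlytic format allowed repeated reads at 0, 8, 16, 24, 32 and 40 h of compound exposure.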

Test [5] is described as follows: qHTS RealTime-Glo MT Cell Viability Assay in HEK293 cells - 24 hour (AID 1224886). Further: top concentration of the series differs between compounds; nearly all actives have a fitted effect of over 50% in size. A digest of the protocol:
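Homogeneous bioluminescent viability format in HEK293 cells (600 cells/well). Following 5 h at 37 C/5% CO2, 23 nL compound was pintooled; the signal was measured repeatedly during 40 h incubation.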

The nature of test [6]: qHTS RealTime-Glo MT Cell Viability Assay in HEK293 cells - 8 hour (AID 1224887). Further: top concentration of the series differs between compounds; nearly all actives have a fitted effect of over 50% in size. The gist of the method:
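Tox21 screen in HEK293 using RealTime-Glo MT chemistry, with cells and reagent co-dispensed. Luminescence proportional to viable cell number was captured at intervals during 40 h compound exposure at 37 C.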

Test [7] can be described thus: A CellTox Green Cytotoxicity Assay to monitor cytotoxicity in HEK293 cells - 16 hour (AID 1224888). Further: nearly all actives have a fitted effect of over 35% in size. The gist of the method:
as §1

Test [8] in a line: qHTS RealTime-Glo MT Cell Viability Assay in HepG2 cells - 0 hour (AID 1224889). Further: nearly all actives have a fitted effect of over 50% in size. Further: potency means the concentration at half of the fitted maximal effect. The gist of the method: as §3
A general note: qHTS replaces the single test concentration by a dilution series.

Test [9] in a line: A CellTox Green Cytotoxicity Assay to monitor cytotoxicity in HepG2 cells - 8 hour (AID 1224890). Further: nearly all actives have a fitted effect of over 45% in size. A digest of the protocol:
as §2

Test [10] can be described thus: qHTS assay to identify small molecule antagonists of the estrogen receptor alpha (ER-alpha) signaling pathway using the BG1 cell line in the presence of 0.1 nM 17-beta-estradiol - cell viability counter screen (AID 1259241). Further: nearly all actives have a fitted effect of over 40% in size. A digest of the protocol:
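VM7Luc4E2, 4,000 cells/well, phenol red-free medium + 10% charcoal-stripped FBS; 24 hr plating; cpd + 0.1 nM E2 final, 22 hr 37C/5% CO2; CellTiter-Fluor 30 min, fluorescence.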

A short description of test [11]: qHTS assay to identify small molecule antagonists of the androgen receptor (AR) signaling pathway using the MDA cell line in the presence of 0.5 nM R1881 - cell viability counter screen (AID 1259242). Further: nearly all actives have a fitted effect of over 45% in size. A digest of the protocol:
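R1881 at 0.5 nM final stimulated MDA-kb2 cells during 16 hr compound treatment at 37C. Cytotoxicity read: CellTiter-Fluor fluorescence after 30 min.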

Test [12] in a line: qHTS assay to identify small molecule HDAC inhibitors (AID 1259364). Further: potency means the concentration at half of the fitted maximal effect.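 Further: wild-type HCT-116 cells with endogenous class I/II HDAC activity; nearly all actives have a fitted effect of over 45% in size.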 On activity change, negative = inhibition: top concentration of the series differs between compounds. A digest of the protocol: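 Relative class I and II HDAC activity is taken from the luminogenic signal in HCT-116 cells, with compound exposure 2 hr and reagent development 30 min at room temperature.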
Test [13] is described as follows: qHTS assay to identify small molecule HDAC inhibitors - cell viability counter screen (AID 1259365). Further: nearly all actives have a fitted effect of over 50% in size. Further: potency means the concentration at half of the fitted maximal effect. On activity change, negative = cytotoxicity: series mostly up to about 92 µM. A digest of the protocol:
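Luminescence from CellTiter-Glo, developed 30min at room temperature, reports viability of wild-type HCT-116 cells treated 2hr with compounds at 37 C and 5% CO2 after overnight plating.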

Test [14] is described as follows: qHTS assay to identify small molecule agonists of the sonic hedgehog signaling (Shh) pathway - cell viability counter screen (AID 1259366). Further: nearly all actives have a fitted effect of over 50% in size. A digest of the protocol: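 Cytotoxicity counter screen run in the same wells as the Shh reporter assay. NIH/3T3 cells carrying a Gli1 response element–driven luciferase were treated with DMSO-dissolved compounds for 24hr, and live-cell protease activity was measured with CellTiter-Fluor.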

A short description of test [15]: qHTS assay to identify small molecule antagonists of the sonic hedgehog signaling (Shh) pathway - cell viability counter screen (AID 1259367). Further: nearly all actives have a fitted effect of over 55% in size. A digest of the protocol: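 After a 4 hr settling period, 3T3 Gli1-Luc cells were treated with DMSO-dissolved chemicals and conditioned medium, kept 24 hr at 37C in 5% CO2, and assayed for viability by CellTiter-Fluor fluorescence following 1 hr reagent incubation.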

A short description of test [16]: qHTS assay to identify small molecule agonists of the sonic hedgehog signaling (Shh) pathway (AID 1259368; calls by dose curve;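 further: NIH/3T3-derived 3T3Gli1-Luc cells carrying a stable Gli1-driven firefly luciferase reporter; series mostly up to about 92 µM; nearly all actives have a fitted effect of over 15% in size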). The gist of the method: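 Mouse fibroblast (NIH/3T3) reporter cells with stably integrated Gli1-Luc were treated 24 hr with compound; firefly luciferase luminescence served as the read-out.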
Test [17] has as its target Estrogen receptor (Homo sapiens) (UniProt P03372). The test is described as follows: qHTS assay to identify small molecule antagonists of the estrogen receptor alpha (ER-alpha) signaling pathway using the BG1 cell line in the presence of 0.1 nM 17-beta-estradiol (AID 1259244). Further: nearly all actives have a fitted effect of over 50% in size. A digest of the protocol: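 VM7Luc4E2; 4xERE-luciferase; 0.1 nM E2 final; 22 h co-incubation, 37C; ONE-Glo luminescence after 30 min at room temperature.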

Test [18] can be described thus: qHTS assay to identify small molecule phospholipidosis (PLD) inducers (AID 1259344; active means well fitted curve in the direction sought with a large enough effect; an effect the other way counts as inactive or inconclusive). The gist of the method: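 HepG2 cells grown on collagen I take up LipidTOX Red while exposed to compound for 24 h; after fixation they are imaged at 20x and pit metrics are extracted.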
In test [19] the target is Androgen receptor (Homo sapiens) (UniProt P10275). The test is described as follows: qHTS assay to identify small molecule antagonists of the androgen receptor (AR) signaling pathway using the MDA cell line in the presence of 0.5 nM R1881 (AID 1259243). Further: nearly all actives have a fitted effect of over 50% in size. Further: potency means the concentration at half of the fitted maximal effect. The gist of the method:
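We exposed MDA-kb2 cells to compounds under 0.5 nM R1881 stimulation for 16 hr at 37C and quantified MMTV-driven luciferase by luminescence.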
On the % scale 0 is the no-effect control and ±100 the full control effect.

Sequence of Estrogen receptor (Homo sapiens) (P03372 whole entry, looked up): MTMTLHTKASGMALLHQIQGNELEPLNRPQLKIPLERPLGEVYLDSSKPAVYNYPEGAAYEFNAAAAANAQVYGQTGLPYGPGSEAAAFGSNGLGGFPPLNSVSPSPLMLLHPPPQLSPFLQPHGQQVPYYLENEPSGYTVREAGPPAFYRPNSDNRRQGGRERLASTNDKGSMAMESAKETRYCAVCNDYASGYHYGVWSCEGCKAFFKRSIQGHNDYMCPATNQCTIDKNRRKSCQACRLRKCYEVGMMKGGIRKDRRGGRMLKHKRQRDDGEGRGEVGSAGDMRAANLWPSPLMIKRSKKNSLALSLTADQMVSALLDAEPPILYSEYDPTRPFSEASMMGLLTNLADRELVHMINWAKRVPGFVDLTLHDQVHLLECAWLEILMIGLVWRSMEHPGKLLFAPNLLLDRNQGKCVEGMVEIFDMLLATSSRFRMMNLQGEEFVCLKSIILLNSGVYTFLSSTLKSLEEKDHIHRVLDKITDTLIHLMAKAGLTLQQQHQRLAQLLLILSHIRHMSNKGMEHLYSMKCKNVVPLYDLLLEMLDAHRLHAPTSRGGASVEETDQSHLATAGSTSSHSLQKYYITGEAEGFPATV
Sequence of Androgen receptor (Homo sapiens) (P10275 whole entry, looked up): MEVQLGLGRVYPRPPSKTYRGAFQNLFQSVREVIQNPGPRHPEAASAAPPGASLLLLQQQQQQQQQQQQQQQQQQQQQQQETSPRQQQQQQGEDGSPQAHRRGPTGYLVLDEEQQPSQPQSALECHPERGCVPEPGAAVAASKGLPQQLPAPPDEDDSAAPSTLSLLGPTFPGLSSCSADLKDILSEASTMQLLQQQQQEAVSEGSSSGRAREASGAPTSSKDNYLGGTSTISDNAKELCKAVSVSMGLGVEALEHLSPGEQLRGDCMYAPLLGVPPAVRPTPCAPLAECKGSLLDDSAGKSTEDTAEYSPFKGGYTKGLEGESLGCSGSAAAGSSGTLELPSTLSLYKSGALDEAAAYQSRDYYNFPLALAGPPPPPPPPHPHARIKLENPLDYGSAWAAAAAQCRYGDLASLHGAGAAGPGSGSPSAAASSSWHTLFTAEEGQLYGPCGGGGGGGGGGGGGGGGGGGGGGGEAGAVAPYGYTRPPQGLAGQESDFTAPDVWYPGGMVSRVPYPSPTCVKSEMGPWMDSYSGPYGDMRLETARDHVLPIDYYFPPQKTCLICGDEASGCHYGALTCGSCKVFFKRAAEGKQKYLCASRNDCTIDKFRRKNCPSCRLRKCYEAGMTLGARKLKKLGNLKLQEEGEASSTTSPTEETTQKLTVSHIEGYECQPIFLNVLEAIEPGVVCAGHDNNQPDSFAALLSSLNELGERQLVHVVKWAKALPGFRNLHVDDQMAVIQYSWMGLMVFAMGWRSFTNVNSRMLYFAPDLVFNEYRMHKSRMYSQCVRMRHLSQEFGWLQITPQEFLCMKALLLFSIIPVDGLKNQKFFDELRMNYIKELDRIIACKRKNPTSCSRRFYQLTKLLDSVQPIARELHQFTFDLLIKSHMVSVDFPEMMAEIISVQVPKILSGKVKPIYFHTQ

On to `C1CCCNCCC1`, for which the Potency result in test [1], in test [2], in test [3], in test [4], in test [5] and in test [6] was “inactive” throughout. In addition, the Potency entry in [7], in [8], in test [9], in [10], in [11] and in [12] was “inactive” in each case. The Potency entry in [13], in test [14] and in test [15] was “inactive” each time. Further, the outcome in test [16] was inactive.

Consider `Nc1ccc([N+](=O)[O-])c(C(F)(F)F)c1`, for which the Potency entry in test [1], in [2], in test [3], in test [4], in test [5] and in test [6] was “inactive” in each case. Also, the Potency entry in test [8], in test [9], in test [10], in test [11], in test [17] and in test [12] was “inactive” each time. The Potency result in test [13], in test [14] and in test [15] was “inactive” each time. Also, the call in [16] was inactive.

In the case of `O=C(Nc1ccc(S(=O)(=O)N2CCOCC2)cc1)c1cc(Cl)ccc1NS(=O)(=O)c1ccc(Cl)s1`, the Potency is 23.9 µM (active) in test [1], 21.3 µM (active) in [2], 23.9 µM (active) in [3] and 9.52 µM (active) in [8]. Besides, the Potency result in test [5], in [6], in test [10], in test [11], in test [17] and in test [18] was “inactive” throughout. Also, the Potency entry in test [12], in test [13], in test [14] and in test [15] was “inactive” in each case. In addition, the molecule was called inactive in test [16].

Turning to `NC(N)=NCCC[C@H](N)C(=O)O`, the results for the cytotoxicity increase in test [1], in [3] and in test [9] were -21.7% [at 6.97 µM], -18% [at 6.97 µM] and -1.13% [at 6.97 µM], respectively. Moreover, the cytotoxicity in [2] was 1.18% [at 6.97 µM]. Also, the activity change, negative = cytotoxic in test [4] was 0.73% [at 6.97 µM]. Besides, the activity change, negative = cytotoxicity in test [5] is 4.77% [at 6.97 µM]; in [6] it was 6.66% [at 6.97 µM]; in test [8] it was 0.79% [at 6.97 µM]; in test [10], 2.44% [at 8.39 µM]; in [13], 4.6% [at 8.39 µM]. Besides, the viability change, negative = cytotoxic in test [11] is 3.68% [at 8.39 µM]; in [14] it was -3.86% [at 8.39 µM]; in [15], 1.21% [at 8.39 µM]. The activity change, negative = inhibition in [17] is 4.47% [at 8.39 µM]; in [12], 1.7% [at 8.39 µM]. The PLD induction in test [18] was -2.12% [at 7.66 µM]. In addition, the activity change in [16] was -0.124% [at 8.39 µM].

Consider `Nc1cccc([N+](=O)[O-])c1`, for which the Potency result in [1], in test [2], in [3], in test [4], in test [5] and in test [7] was “inactive” throughout. Further, the Potency entry in test [8], in test [10], in test [11], in test [19], in [17] and in test [12] was “inactive” throughout. For the same molecule, the Potency result in test [13], in test [14] and in [15] was “inactive” throughout. In addition, the result in [16] was inactive.

For `CCN(CC)c1ccc(C(=C2C=CC(=[N+](CC)CC)C=C2)c2cc(S(=O)(=O)O)ccc2S(=O)(=O)[O-])cc1`, the Potency result in [1], in test [2], in test [4], in test [5], in test [6] and in test [7] was “inactive” each time. The Potency result in test [8] and in test [9] was “inactive” throughout. Further, the Potency is 7.5 µM (active) in [19], 9.44 µM (active) in [12] and 11.9 µM (active) in test [13]. In addition, the call in test [16] was inactive.

As for `COc1ccnc(CS(=O)c2nc3ccc(OC(F)F)cc3[nH]2)c1OC` (stereo not given), the Potency entry in test [1], in test [2], in test [3], in test [4], in [5] and in [6] was “inactive” throughout. Further, the Potency result in test [7], in test [8], in [9], in test [10], in test [11] and in test [17] was “inactive” throughout. In addition, the Potency entry in test [18], in [12], in [13], in test [14] and in test [15] was “inactive” each time. Moreover, the result in [16] was inactive.
